# Screens (PubChem)
# Most compounds without a hit are left out; they make up all but 1.8% or so of the library.
# RAD52 anneal inh: RAD52 DNA annealing inhibitors, primary screen, biochemical, FRET, single point, set 2; DNA repair protein RAD52 homolog (Homo sapiens), P43351; recombinant RAD52 DNA annealing, FRET fluorescence; inhibition, % at 18.7 µM; 360,000 compounds, 0.46% hits;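 active = every replicate showing at least 50% inhibition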
# INS-1E GSIS act: GLuc luminescence reporter in INS-1E cells, primary screen for activators of glucose-dependent secretion of insulin; INS-1E GLuc reporter insulin secretion, 2-3 h; activation, % at 16.6 µM; 370,000 compounds, 0.61% hits; AID 743287, 2014;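 active = lowest replicate activation of at least 40%, so every replicate reaches that level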;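 note: 0% = median of neutral control wells and 100% = median of IBMX positive control wells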
# RAD54 branch: inhibitors of human RAD54 branch migration, primary screen, biochemical, fluorescence, single point | DNA repair and recombination protein RAD54-like (Homo sapiens), Q92698 | RAD54 Holliday junction branch migration, FAM/BHQ fluorescence | inhibition, % at 10.4 µM | 360,000 compounds, 0.14% hits | AID 602329, 2012;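 active = mean normalized replicate activity at least 40 and at least half of replicates scoring 40 or more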;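 note: 0% = median of neutral control wells and 100% = median of positive control wells; inhibitors cause a drop in the FAM fluorescence signal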
# Target sequence (Q92698 whole entry, looked up): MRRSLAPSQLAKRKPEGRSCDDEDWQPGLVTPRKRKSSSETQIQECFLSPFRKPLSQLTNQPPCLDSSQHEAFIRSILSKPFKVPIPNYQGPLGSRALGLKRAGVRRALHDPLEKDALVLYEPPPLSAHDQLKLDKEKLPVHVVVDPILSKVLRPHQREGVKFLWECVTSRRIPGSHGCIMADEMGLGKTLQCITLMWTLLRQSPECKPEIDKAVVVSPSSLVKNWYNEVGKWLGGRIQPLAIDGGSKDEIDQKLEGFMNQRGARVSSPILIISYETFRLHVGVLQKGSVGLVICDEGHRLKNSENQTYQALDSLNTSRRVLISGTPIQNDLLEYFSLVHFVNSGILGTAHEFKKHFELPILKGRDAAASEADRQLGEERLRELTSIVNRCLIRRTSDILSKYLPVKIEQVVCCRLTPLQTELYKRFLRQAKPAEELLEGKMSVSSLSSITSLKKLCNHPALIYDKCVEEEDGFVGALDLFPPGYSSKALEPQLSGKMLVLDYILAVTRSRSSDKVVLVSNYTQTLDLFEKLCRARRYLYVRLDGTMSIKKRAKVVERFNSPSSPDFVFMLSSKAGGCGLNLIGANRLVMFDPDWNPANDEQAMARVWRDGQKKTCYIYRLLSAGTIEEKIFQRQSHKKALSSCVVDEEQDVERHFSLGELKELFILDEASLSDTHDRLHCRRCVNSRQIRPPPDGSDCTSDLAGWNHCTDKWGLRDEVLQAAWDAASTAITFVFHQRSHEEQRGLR
# EWS-Fli block: EWS/Fli-driven NR0B1 reporter inhibitors, primary screen, A673 cells, NR0B1 luciferase, luminescence, MLPCN library; viability-normalised; 350,000 compounds, 0.67% hits; inhibition, % at 12.6 µM; AID 651661, 2012;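 active = mean inhibition of at least 50% after viability correction, with every replicate also passing that limit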;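 note: firefly luciferase signal divided by Alamar Blue viability fluorescence both relative to DMSO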
# LGR2 inh: inhibitors of bursicon-induced LGR2 CRE-luciferase signal, primary screen, cell-based, HEK293, CRE-luciferase reporter, bursicon stimulation | Drosophila bursicon receptor LGR2 (rickets) | bursicon-stimulated, 4 h | inhibition, % at 9.99 µM | 380,000 compounds, 0.35% hits;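 active = drop in luminescence signal, shown as inhibition above about 50% in the replicate tests, limit read from the data, passing the limit was not always enough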;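 note: agonist challenge used bursicon conditioned medium at about half maximal strength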
# F508del corr: F508del CFTR correction, initial screen, CFBE line, single point | AID 720511, 2013 | activity (quench increase), % at 7.58 µM | 350,000 compounds, 0.36% hits | CFBE cells, YFP halide quenching; stimulated with forskolin plus potentiator P3; % fluorescence drop versus neutral controls;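 active = mean added fluorescence quench of at least 8% versus neutral control, with both replicates also reaching 8%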;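 note: cells transiently co-express mutant CFTR-F508del with the halide-sensitive YFP; corrector assay measuring rescue of mutant channel to the surface after 24 h compound exposure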
# Numbers without * were called inactive; · = no result shown; ! = a repeat was not active.
SMILES,RAD52 anneal inh,INS-1E GSIS act,RAD54 branch,EWS-Fli block,LGR2 inh,F508del corr
O=C(NCc1cccnc1)c1cccc(NS(=O)(=O)c2ccc(Br)cc2)c1,-1,-32,-18,58*,-3,4
CN(C)C(=O)c1cccc(-c2ccc(C3[C@H]4CNC[C@@H]3N4C(=O)Nc3cccc(Cl)c3)cc2)c1 (some centres undefined),-65,-1,·,8,-15,0
Cc1cccc(C(=O)Nc2cc(=O)n(C)c(=O)n2C)c1,-7,33,-1,-4,-17,0
Cc1ccc(/C=C2\SC(=S)N(CCCC(=O)Nc3nccs3)C2=O)cc1,14,·,3,-7,·,·
N#C/C(=C\c1ccccn1)c1nc2ccccc2s1,-229,7,-8,-42,-100,41*
CCNc1ccc(C(=O)N/N=C/c2c(C)nn(-c3ccccc3)c2N2CCCC2)cc1[N+](=O)[O-],-8,46*,·,6,7,·
Cn1nnnc1N=N/C(=N/Nc1ccccc1)c1ccccc1,-18,11,13,-11,-14,13*
O=C1CSC(c2cccc([N+](=O)[O-])c2)N1Cc1ccccc1 (centres undefined),-9,-7,-8,7,8,0
CCOc1ccc(C(=O)NCC(=O)Nc2cc(C)ccn2)cc1OCC,-10,44*,1,-26,-10,0
O=C(N[C@@H]1CC[C@H](CC(=O)N2CCc3ccccc3C2)O[C@@H]1CO)C1CC1,3,7,1,4,21,-1
Cc1ccc(C(=O)C2C(=O)C3CCC2C3)cc1 (centres undefined),-10,·,2,19,63*,-8
O=C(Nc1ccccc1)N1C[C@H]2[C@@H](c3ccccc31)[C@H](CO)N2C(=O)c1ccccn1,1,16,-1,5,-4,11*
CCCN1[C@@H]2c3ccc(-c4ccncc4)c(=O)n3C[C@H]1[C@H](CO)[C@H]2C(=O)NCCc1cn(C)cn1,-16,1,3,-1,7,-2
COc1ccc(C(=O)Nc2ccccc2C(=O)Nc2ccncc2)cc1,-24,45*,13,·,-33,0
CC(=O)N1[C@@H]2CN(S(=O)(=O)c3ccccc3F)c3ccccc3[C@@H]2[C@@H]1CO,-6,4,12,-7,-13,-1
CCOc1cc(OCC)cc(C(=O)Nc2cccnc2)c1,-5,41*,-1,·,-7,·
COc1ccc(N=Cc2c(O)n(-c3cccc(C)n3)c(=O)c3ccccc23)cc1,·,9,13,·,-3,·
O=C(c1ccc(CS(=O)c2ccccc2Cl)o1)N1CCOCC1 (centres undefined),-16,14,2,2,3,0
COc1ccc(/C=C2\SC(N3CCCCC3)=NC2=O)cc1OC,-9,66*,12,-22,-15,1
Cc1ccc(C)c(C(=O)NCCN(C)C)c1,·,·,-6,·,·,·
CC(C)NC(=O)N(C)C[C@@H]1OCCCC[C@H](C)Oc2ccc(NC(=O)CCCN(C)C)cc2C(=O)N([C@H](C)CO)C[C@@H]1C,-10,·,7,·,·,2
O=C(Nc1ccccc1N1CCOCC1)c1ccc2nc[nH]c2c1,-15,-2,9,5,9,·
O=C(COc1ccccc1)Nc1ccccc1C(=O)NC1CC1,-10,44*,-2,-1,3,1
COc1ccccc1CSc1nc2c(c(=O)n(C)c(=O)n2C)n1C,-14,41*,-1,-5,-3,2
CN(C)C(=S)SCC(=O)Nc1ccc(Cl)cc1Cl,20,-5,·,75*,-22,·
SMILES,RAD52 anneal inh,INS-1E GSIS act,RAD54 branch,EWS-Fli block,LGR2 inh,F508del corr
C[C@@H]1C[C@@H]2OC(=O)[C@]3(C)[C@H]2[C@@H](OC3(C)O)[C@]2(C)C(=O)C=C[C@H]12 (some centres undefined),1,-12,-8,-20,19,-3
CCN1/C(=C/c2ccc3ccccc3[n+]2CC)C=Cc2ccccc21,·,·,71*,·,·,·
COCC(=O)Nc1ccc2c(c1)OC[C@@H](C)N(CCc1ccccc1)C[C@@H](C)[C@@H](OC)CN(C)C2=O,-5,-7,-6,-8,-16,0
COc1ccc(F)cc1-c1cc(NC(C)=O)c2ncc(-c3cc(OC)c(OC)c(OC)c3)n2c1,-4,-17,2,43,-12,2
C=CC(=O)N1C/C(=C/c2ccc(F)cc2)C(=O)/C(=C\c2ccc(F)cc2)C1,-5,-3,·,87*,101*,-1
Cc1cccc(N2CCN(C(=O)c3c(-c4ccccc4Cl)noc3C)CC2)c1C,-5,-8,-3,53*,9,14*
CCS(=O)(=O)N1CC(=O)N2[C@H](C1)[C@@H](c1ccc(C#CCC(C)C)cc1)[C@@H]2CO,-2,-3,·,1,9,10*
COc1ccc(Nc2cc(C)nc3ccccc23)cc1,18,42*,35,1,-1,-2
CCOC(=O)C1=NN(C(=O)Nc2cccc(C(F)(F)F)c2)C2C(=O)N(c3cccc(C(F)(F)F)c3)C(=O)C12 (centres undefined),·,100*,·,·,15,·
COc1cc(/C(C)=N/NC(=O)CSc2nc3ccccc3[nH]2)ccc1O,-7,2,-13,-3,21,1
COc1cccc(S(=O)(=O)N[C@@H]2CC[C@H](CCn3cc(-c4ccccc4)nn3)O[C@H]2CO)c1,1,-5,-14,19,14,-5
Cc1ccc(N2CC(C(=O)N(C)CC(=O)Nc3ccc(Cl)c(C(F)(F)F)c3)CC2=O)cc1 (centres undefined),-10,-67,9,9,-12,9.2*
Cc1cccc(C)c1NC(=O)c1csc([C@@H]2O[C@H](CO)[C@H](O)[C@H](O)[C@H]2O)n1,-11,53*,-5,38,-7,-2
Cc1ccc(C(=O)C2CCNCC2)cc1,·,2,2,·,·,·
Cc1ccccc1C(=O)OCC(=O)N(C)c1ccccc1,-15,-4,-7,-19,1,-2
COc1ccc(OC)c(CN2C(=O)c3ccccc3C2C(=O)NCC2CCCO2)c1 (centres undefined),-6,52*,-9,-2,2,1
Cc1[nH]c(=S)[nH]c(=O)c1CCOc1ccccc1,·,·,-7,·,·,·
Cc1ccc(NS(=O)(=O)c2cccc(C(=O)N/N=C/c3c(C)nn(-c4ccccc4)c3N3CCCC3)c2)c(C)c1,·,-35,·,·,14,·
COC(=O)C1=C(C)NC(=S)NC1c1cccc(OC)c1 (centres undefined),-18,44*,·,-14,5,0
